Source: PubChem (National Center for Advancing Translational Sciences (NCATS))
Most compounds without a hit are left out; they make up all but 14% or so of the library.
MARV entry inh = qHTS for inhibitors of binding or entry into cells for Marburg Virus; AID 540276, 2011; Potency, µM (doses to about 37.8 µM), most hits filed as inhibitors; 300,000 tested, 1.8% active; Marburg virus pseudotyped entry inhibition, cell reporter; calls by dose curve; tested in HEK293 cells
LASV entry inh = qHTS for Inhibitors of binding or entry into cells for Lassa Virus; Lassa virus pseudotype entry inhibition, cell reporter; Potency, µM (highest dose often 37.9 µM), actives largely listed as inhibitors; 300,000 tested, 1.2% active; AID 540256, 2011; calls by dose curve; tested in HEK293 cells; note: nearly all actives have a fitted effect of over 50% in size
HCMV inh = qHTS Assay for inhibitors of the human cytomegalovirus (HCMV); HFF cells, HCMV-luciferase reporter, 72 h; hits give low values; 410,000 tested, 4.5% active; activity change, negative = inhibition, % at 57.5 µM; in the data active = activity change below about -60%; inconclusive = no clear call, values can overlap the other calls; inactive = above about -39%
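Human foreskin fibroblasts infected with luciferase-reporter HCMV at MOI 1 PFU/cell, compounds at two doses. Luciferase measured 72 h post infection; normalized to buffer-only basal and Salinomycin (10uM) controls.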
HCV inh = qHTS Assay for Inhibitors of Hepatitis C Virus (HCV); Huh7.5.1 HCVcc-Cre infection, luciferase reporter, 44 h; Potency, µM (series often up to 41.8 µM), usual class: inhibitors; 340,000 tested, 3.4% active; AID 651820, 2012
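Infectious HCV cell culture screen: compound-treated cells (1,000/well, pre-plated 4 h) are infected with HCVcc-Cre at roughly 0.5 moi and grown 44 h. Infection is quantified by luciferase signal after 15 min substrate incubation at room temperature.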
Pf growth 96h = Primary qHTS for delayed death inhibitors of the malarial parasite plastid, 96 hour incubation; 320,000 tested, 6.9% active; P. falciparum luciferase reporter growth, 96 h; AID 504834, 2011; Potency, µM (series often up to 28.7 µM), actives largely listed as inhibitors
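Compounds incubated with erythrocytes infected by luciferase-expressing P. falciparum (2% hematocrit, 0.05% parasitemia final) for 96 hours, 37 C in 5% CO2. Growth inhibition scored as decreased luciferase luminescence.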
Pf growth 48h = Primary qHTS for delayed death inhibitors of the malarial parasite plastid, 48 hour incubation; Potency, µM (highest dose often 28.7 µM), actives largely listed as inhibitors; P. falciparum luciferase growth in erythrocytes, 48 h; 310,000 tested, 5.9% active; AID 504832, 2011
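Compounds are pin-transferred into medium, infected erythrocytes (2% hematocrit, 0.1% parasitemia final) are added, and plates sit one parasite generation at 37 C in 5% CO2. Detection reagent is then added and luminescence measured.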
Numbers stand for hits; i = inactive; ? = inconclusive; nt = no result shown; [ ] = dose if it differs, or a comment. Unless noted, calls come from the whole dose curve; as a rule, active = well fitted inhibition curve with a large enough effect; inconclusive = small, poorly fitted or top-dose-only effect, or another doubt; inactive = no such curve, though single readings can be large or run the other way.

SMILES | MARV entry inh | LASV entry inh | HCMV inh | HCV inh | Pf growth 96h | Pf growth 48h
Cc1ccsc1-c1ccnc(-n2cccc2)n1 | i | i | i | i | i | i
CC(NC(N)=O)C12CC3CC(CC(C3)C1)C2 (stereo not drawn) | i | ? | i | i | i | i
COC(=O)c1ccccc1NS(=O)(=O)c1cc2c(cc1C)N(C)CCO2 | nt | 10µM | ? | nt | nt | nt
COc1ccc(C(=O)/C=C/C(=O)N(CC(=O)NC2CCCCC2)Cc2ccccc2)c(O)c1 | ? | 4µM | -99 | ? | 2.6µM | ?
CCOC(=O)c1ccc(NC(=O)CN2Cc3ccccc3C2=O)cc1 | nt | i | i | nt | nt | nt
CCCC[C@H]1COCCS(=O)(=O)N1Cc1ccc(Br)cc1 | nt | nt | i | i | ? | ?
COc1ccccc1NC(=O)Nc1nc(CC(=O)NCc2ccccn2)cs1 | i | i | i | ? | i | i
CN(C)c1cccc(C(=O)N(Cc2ccccc2)Cc2ccccc2)c1 | nt | nt | i | i | 10.4µM | i
O=C(CNC(=O)OCc1ccccc1)OC(c1ccccc1)c1ccccc1 | ? | ? | i | ? | nt | nt
O=[N+]([O-])c1ccc(NC(=S)N2CCN(c3ccc(F)cc3)CC2)cc1 | i | ? | i | i | i | i
CCN(CC)CCN(C(=O)c1cc2ccccc2cc1OC)c1nc2ccc(OC)cc2s1 | nt | nt | i | 11µM | ? | ?
COc1ccc(F)cc1-c1cc(NC=O)c2ncc(-c3cc(OC)c(OC)c(OC)c3)n2c1 | nt | nt | -76.4 | nt | nt | nt
CN(c1ccc(Cl)cc1)S(=O)(=O)c1nnc(NC(=O)C2CCCCC2)s1 | nt | i | i | nt | nt | nt
O=[N+]([O-])c1ccc(N=Nc2c(Cl)cc(O)cc2Cl)cc1 | nt | nt | -100 | 5µM | ? | ?
Cc1c(N=Cc2c(O)n(Cc3ccco3)c(=O)c3ccccc23)c(=O)n(-c2ccccc2)n1C | i | i | i | ? | i | 12µM
CCc1cccc(NC(=O)c2cccc3c2C(=O)N(CC2CCCO2)C3)c1 (stereo not drawn) | nt | nt | i | 11.2µM | ? | ?
CCCN1Cc2cccc(C(=O)Nc3ccc(CN4CCCC4)cc3)c2C1=O | ? | ? | i | i | nt | 9.28µM
COc1ccc(C(=O)n2c(-c3ccco3)nc3ccccc32)cc1 | i | i | i | i | 2.1µM | i
CCCc1nn2c(=O)cc(COC(=O)c3ccccc3NC(=O)c3ccc(OCC)cc3)nc2s1 | nt | i | i | nt | nt | nt
CCCCc1ccc(C(=O)N/C(=C\c2ccc(C)cc2)C(=O)NC2CCCCC2)cc1 | nt | i | i | nt | nt | nt
COc1cccc(CN2CCN(Cc3nc(-c4cccs4)oc3C)CC2CCO)c1 (stereo not drawn) | nt | nt | i | i | ? | 9.3µM
O=c1c2c([nH]c3ccccc13)CCC2 | nt | nt | i | i | i | ?
Cc1cccc(-n2c(/C=C/c3cccc4ccccc34)nc3ccccc3c2=O)c1 | nt | i | ? | nt | nt | nt
COc1cc(C(=O)O)cc(NC(=O)c2cccs2)c1OC | i | i | i | i | i | i
CC(=O)N/C(=N\c1nc(C)cc(C)n1)Nc1ccc(NC(C)=O)cc1 | i | nt | nt | nt | nt | nt
O=c1cc(-c2ccccc2)oc2ccc(O)cc12 | nt | nt | i | ? | i | i
CCCN(CCC)CC(O)Cn1cc(/C=C/C(=O)c2ccc(OCC)cc2)c2ccccc21 (stereo not drawn) | ? | ? | -105.9 | nt | nt | nt
CC[C@H]1CN2CCc3cc(OC)c(OC)cc3[C@H]2C[C@@H]1C[C@@H]1NCCc2cc(OC)c(OC)cc21 | 0.224µM | nt | nt | nt | 0.0675µM | 0.0675µM
